What all share (experiment): DAPPL (digital affinity profiling via proximity ligation, sequencing); 10 mM Tris-HCl pH 7.5, 50 mM NaCl, 1 mM DTT, 4% glycerol, room temperature, 30 min; GST-TFs on glutathione beads, 16-mer random dsDNA library, 0.1% formaldehyde crosslink after washing; high values mean tight binding
One experiment has as its target T1, FLI1 (Homo sapiens, UniProt Q01543 1-452).
T1 sequence: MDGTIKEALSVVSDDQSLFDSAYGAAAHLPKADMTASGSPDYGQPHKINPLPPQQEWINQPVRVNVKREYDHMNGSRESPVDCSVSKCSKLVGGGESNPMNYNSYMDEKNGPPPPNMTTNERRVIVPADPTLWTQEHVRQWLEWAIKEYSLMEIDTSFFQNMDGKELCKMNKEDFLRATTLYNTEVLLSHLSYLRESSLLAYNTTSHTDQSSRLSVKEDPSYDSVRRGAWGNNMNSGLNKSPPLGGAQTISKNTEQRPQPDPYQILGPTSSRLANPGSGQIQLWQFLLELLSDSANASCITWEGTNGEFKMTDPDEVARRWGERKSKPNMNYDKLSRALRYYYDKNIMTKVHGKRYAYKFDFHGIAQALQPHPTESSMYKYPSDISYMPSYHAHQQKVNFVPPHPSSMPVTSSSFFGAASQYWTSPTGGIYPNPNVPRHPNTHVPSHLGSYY
To be noted: protein: recombinant; tags: N-terminal GST; dsDNA, one strand shown. In outline: (§1)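 Binding signal is given per hexamer as its read frequency for a factor divided by its frequency in the tag-only sample. GST-fused human transcription factors were expressed in yeast, captured on glutathione beads, barcoded with DNA and pooled with that sample, then incubated with 200 nmole of a 16-mer random double-stranded DNA library in Tris/NaCl/DTT/glycerol buffer for 30 min at room temperature. The pools were then washed, crosslinked, proximity-ligated, amplified by PCR and sequenced on an Illumina NextSeq500.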

A further experiment deals with T2, ELK1 (Homo sapiens, UniProt P19419 1-428).
T2 sequence: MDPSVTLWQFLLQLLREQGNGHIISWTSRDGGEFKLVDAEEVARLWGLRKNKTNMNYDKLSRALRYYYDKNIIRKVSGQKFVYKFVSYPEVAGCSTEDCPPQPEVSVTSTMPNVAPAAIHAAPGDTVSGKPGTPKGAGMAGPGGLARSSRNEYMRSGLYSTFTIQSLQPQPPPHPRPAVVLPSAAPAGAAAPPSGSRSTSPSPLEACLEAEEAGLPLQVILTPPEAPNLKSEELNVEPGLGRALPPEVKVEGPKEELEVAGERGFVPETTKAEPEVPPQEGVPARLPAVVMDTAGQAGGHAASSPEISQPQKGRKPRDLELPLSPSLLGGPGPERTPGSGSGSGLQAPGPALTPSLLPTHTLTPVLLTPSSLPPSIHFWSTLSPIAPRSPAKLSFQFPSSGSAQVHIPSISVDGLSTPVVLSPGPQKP
The settings on record: protein: recombinant; tags: N-terminal GST; dsDNA, one strand shown. In a few lines:
as §1

The target of a further experiment is T3, GABPA (Homo sapiens, UniProt Q06546 1-454).
T3 sequence: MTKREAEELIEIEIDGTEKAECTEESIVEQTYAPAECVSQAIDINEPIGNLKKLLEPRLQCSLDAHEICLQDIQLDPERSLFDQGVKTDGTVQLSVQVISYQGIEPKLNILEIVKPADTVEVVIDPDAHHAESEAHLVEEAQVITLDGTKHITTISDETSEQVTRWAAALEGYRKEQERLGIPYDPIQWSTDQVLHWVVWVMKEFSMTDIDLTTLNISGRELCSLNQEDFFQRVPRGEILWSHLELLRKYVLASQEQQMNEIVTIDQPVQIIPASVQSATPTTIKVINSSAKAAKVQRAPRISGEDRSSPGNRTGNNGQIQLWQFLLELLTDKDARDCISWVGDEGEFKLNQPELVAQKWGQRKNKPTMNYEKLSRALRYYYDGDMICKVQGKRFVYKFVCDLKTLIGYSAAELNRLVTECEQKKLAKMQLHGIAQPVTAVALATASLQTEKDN
To be noted: protein: recombinant; tags: N-terminal GST; dsDNA, one strand shown. In a few lines:
as §1

The next experiment addresses T4, ERG (Homo sapiens, UniProt P11308 1-479).
T4 sequence: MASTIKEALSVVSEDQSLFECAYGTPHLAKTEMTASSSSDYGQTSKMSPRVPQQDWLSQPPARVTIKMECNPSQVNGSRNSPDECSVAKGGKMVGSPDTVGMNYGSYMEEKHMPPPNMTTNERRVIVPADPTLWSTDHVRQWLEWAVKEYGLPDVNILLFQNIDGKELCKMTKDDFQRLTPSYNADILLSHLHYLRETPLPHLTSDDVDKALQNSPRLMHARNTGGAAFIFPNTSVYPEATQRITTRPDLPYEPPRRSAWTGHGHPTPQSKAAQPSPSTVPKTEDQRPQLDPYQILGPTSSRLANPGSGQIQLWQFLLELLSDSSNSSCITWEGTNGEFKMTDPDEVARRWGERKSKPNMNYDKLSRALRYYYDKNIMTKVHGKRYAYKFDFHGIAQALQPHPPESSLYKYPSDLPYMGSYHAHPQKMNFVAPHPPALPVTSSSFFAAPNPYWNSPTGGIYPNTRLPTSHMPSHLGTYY
The settings on record: protein: recombinant; tags: N-terminal GST; dsDNA, one strand shown. In a few lines:
as §1

In the next experiment the target is ELF1 (Homo sapiens, UniProt P32519 1-619). The settings on record: protein: recombinant; tags: N-terminal GST; dsDNA, one strand shown. In a few lines:
as §1

Another experiment concerns the target T5, EHF (Homo sapiens, UniProt Q9NZC4 1-300).
T5 sequence: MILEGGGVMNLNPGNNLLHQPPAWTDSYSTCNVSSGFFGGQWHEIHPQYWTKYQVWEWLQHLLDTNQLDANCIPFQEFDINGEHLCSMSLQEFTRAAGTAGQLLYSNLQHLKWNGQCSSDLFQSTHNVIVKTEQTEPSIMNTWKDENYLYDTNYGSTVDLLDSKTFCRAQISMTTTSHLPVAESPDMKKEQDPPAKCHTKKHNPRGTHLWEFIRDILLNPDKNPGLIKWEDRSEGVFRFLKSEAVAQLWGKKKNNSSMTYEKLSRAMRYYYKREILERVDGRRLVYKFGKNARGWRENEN
To be noted: protein: recombinant; tags: N-terminal GST; dsDNA, one strand shown. In outline: as §1

A further experiment deals with SPI1 (Homo sapiens, UniProt P17947 1-270). To be noted: protein: recombinant; tags: N-terminal GST; dsDNA, one strand shown. In outline:
as §1

In another experiment the target is SPIB (Homo sapiens, UniProt Q01892 1-262). The settings on record: protein: recombinant; tags: N-terminal GST; dsDNA, one strand shown. In a few lines: as §1
Chain of SPIB (Q01892 whole entry): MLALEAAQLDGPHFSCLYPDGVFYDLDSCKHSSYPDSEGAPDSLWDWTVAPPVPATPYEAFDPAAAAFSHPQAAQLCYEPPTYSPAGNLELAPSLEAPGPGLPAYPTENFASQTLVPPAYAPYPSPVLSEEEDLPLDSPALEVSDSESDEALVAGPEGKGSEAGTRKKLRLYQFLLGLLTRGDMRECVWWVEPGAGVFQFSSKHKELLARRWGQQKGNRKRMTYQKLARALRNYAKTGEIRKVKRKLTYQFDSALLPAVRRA
Another experiment addresses T6, ELK3 (Homo sapiens, UniProt P41970 1-407).
T6 sequence: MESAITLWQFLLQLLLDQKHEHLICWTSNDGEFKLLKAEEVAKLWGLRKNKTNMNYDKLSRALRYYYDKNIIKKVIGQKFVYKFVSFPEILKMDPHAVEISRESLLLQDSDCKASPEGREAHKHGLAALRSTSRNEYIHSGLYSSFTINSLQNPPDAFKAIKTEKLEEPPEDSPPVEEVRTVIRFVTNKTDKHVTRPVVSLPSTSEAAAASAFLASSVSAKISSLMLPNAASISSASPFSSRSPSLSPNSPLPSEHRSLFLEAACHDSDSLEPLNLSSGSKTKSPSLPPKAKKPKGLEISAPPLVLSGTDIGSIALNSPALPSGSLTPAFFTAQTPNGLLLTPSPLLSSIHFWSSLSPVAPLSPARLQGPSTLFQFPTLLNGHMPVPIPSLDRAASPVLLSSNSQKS
The settings on record: protein: recombinant; tags: N-terminal GST; dsDNA, one strand shown. In a few lines:
as §1

Another experiment has as its target T7, FEV (Homo sapiens, UniProt Q99581 1-238).
T7 sequence: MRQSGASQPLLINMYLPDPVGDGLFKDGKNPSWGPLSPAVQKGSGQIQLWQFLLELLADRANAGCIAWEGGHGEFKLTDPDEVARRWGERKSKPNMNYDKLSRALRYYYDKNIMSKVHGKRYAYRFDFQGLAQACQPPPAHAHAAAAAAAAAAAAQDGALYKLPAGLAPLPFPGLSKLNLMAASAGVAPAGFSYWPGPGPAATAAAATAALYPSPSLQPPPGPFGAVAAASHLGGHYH
The settings on record: protein: recombinant; tags: N-terminal GST; dsDNA, one strand shown. In outline:
as §1

Another experiment concerns the target ETV5 (Homo sapiens, UniProt P41161 1-510). To be noted: protein: recombinant; tags: N-terminal GST; dsDNA, one strand shown. In a few lines:
as §1

The next experiment has as its target HSF1 (Homo sapiens, UniProt Q00613 1-529). To be noted: protein: recombinant; tags: N-terminal GST; chain copies: 3; dsDNA, one strand shown. In a few lines:
as §1

A further experiment concerns the target T8, SPIC (Homo sapiens, UniProt Q8N5J4 1-248).
T8 sequence: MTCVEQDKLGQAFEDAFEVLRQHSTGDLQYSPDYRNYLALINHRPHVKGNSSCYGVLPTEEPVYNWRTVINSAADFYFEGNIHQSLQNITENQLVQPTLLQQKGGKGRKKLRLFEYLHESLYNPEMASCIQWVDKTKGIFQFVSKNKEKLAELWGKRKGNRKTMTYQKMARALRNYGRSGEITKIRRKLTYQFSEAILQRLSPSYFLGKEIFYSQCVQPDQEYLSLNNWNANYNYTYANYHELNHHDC
To be noted: protein: recombinant; tags: N-terminal GST; dsDNA, one strand shown. In a few lines: as §1

A further experiment has as its target ELF4 (Homo sapiens, UniProt Q99607 1-663). The settings on record: protein: recombinant; tags: N-terminal GST; dsDNA, one strand shown. In a few lines: as §1
Another experiment has as its target T9, ELK4 (Homo sapiens, UniProt P28324-2 1-405).
T9 sequence: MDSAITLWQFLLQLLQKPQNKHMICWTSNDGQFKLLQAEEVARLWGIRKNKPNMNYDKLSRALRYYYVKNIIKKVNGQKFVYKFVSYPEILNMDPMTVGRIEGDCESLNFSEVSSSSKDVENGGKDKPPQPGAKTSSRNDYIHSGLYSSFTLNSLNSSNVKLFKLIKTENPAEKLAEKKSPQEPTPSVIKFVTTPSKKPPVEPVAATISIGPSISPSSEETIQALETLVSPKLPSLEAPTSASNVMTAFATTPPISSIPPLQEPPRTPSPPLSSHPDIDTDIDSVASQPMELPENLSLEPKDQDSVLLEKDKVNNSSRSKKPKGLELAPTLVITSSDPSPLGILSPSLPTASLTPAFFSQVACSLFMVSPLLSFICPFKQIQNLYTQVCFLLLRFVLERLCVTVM
The settings on record: protein: recombinant; tags: N-terminal GST; dsDNA, one strand shown. In a few lines:
as §1

In another experiment the target is T10, ETV2 (Homo sapiens, UniProt O00321 1-342).
T10 sequence: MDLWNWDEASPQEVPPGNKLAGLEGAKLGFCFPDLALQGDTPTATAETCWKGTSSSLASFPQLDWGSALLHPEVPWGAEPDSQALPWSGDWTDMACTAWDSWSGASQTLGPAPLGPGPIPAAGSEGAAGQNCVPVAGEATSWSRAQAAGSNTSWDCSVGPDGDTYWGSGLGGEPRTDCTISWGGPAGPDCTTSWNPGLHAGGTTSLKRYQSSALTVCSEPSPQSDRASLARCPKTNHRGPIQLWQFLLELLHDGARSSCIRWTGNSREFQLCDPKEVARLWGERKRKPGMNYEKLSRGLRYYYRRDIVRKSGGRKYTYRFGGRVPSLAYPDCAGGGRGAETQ
To be noted: protein: recombinant; tags: N-terminal GST; dsDNA, one strand shown. In a few lines: as §1

The target of the next experiment is T11, ELF3 (Homo sapiens, UniProt P78545 1-371).
T11 sequence: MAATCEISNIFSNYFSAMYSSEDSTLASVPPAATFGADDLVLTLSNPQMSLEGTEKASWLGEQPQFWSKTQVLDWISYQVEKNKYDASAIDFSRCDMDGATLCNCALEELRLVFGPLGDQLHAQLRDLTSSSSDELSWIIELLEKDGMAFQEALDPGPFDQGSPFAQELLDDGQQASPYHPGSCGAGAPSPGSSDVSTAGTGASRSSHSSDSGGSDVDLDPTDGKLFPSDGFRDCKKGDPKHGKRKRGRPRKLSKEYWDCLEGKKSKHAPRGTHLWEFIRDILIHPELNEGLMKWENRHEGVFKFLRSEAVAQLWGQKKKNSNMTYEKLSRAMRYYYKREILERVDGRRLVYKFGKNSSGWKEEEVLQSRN
To be noted: protein: recombinant; tags: N-terminal GST; dsDNA, one strand shown. In a few lines:
as §1

A further experiment addresses CRX (Homo sapiens, UniProt O43186 1-299). The settings on record: protein: recombinant; tags: N-terminal GST; dsDNA, one strand shown. In outline:
as §1

A further experiment concerns the target ETV1 (Homo sapiens, UniProt P50549 1-477). To be noted: protein: recombinant; tags: N-terminal GST; dsDNA, one strand shown. In a few lines:
as §1

Chain of HSF1 (Q00613 whole entry): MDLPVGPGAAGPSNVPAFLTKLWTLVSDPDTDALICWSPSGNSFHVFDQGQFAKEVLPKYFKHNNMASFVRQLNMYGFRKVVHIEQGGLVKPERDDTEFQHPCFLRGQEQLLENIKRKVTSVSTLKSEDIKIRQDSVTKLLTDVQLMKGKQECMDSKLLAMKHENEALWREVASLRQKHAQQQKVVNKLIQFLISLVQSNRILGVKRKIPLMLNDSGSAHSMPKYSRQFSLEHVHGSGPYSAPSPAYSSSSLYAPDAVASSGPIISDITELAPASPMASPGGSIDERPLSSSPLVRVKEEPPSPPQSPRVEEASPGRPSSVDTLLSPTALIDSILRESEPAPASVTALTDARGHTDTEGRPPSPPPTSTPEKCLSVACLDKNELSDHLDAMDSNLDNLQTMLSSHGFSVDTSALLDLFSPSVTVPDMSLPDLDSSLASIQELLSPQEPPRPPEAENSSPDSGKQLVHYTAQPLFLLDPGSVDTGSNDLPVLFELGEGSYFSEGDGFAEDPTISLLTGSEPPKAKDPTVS
Chain of ELF4 (Q99607 whole entry): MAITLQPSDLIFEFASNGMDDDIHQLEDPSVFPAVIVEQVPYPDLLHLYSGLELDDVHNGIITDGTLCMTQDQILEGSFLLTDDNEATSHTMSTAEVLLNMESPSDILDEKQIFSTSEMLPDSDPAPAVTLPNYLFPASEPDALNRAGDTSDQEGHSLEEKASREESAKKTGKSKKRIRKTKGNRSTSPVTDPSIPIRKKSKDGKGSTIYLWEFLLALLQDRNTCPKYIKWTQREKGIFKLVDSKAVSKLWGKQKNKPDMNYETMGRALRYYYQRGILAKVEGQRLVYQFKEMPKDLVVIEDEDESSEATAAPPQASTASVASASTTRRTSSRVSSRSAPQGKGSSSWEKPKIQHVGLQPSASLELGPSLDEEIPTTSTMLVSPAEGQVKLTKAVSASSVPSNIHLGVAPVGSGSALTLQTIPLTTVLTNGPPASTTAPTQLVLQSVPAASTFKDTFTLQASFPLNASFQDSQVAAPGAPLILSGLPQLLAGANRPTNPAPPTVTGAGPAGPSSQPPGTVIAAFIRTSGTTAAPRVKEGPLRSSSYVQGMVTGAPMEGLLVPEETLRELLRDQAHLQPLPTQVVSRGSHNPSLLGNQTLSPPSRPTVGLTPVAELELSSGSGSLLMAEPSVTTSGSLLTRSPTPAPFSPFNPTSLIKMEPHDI
Chain of ETV1 (P50549 whole entry): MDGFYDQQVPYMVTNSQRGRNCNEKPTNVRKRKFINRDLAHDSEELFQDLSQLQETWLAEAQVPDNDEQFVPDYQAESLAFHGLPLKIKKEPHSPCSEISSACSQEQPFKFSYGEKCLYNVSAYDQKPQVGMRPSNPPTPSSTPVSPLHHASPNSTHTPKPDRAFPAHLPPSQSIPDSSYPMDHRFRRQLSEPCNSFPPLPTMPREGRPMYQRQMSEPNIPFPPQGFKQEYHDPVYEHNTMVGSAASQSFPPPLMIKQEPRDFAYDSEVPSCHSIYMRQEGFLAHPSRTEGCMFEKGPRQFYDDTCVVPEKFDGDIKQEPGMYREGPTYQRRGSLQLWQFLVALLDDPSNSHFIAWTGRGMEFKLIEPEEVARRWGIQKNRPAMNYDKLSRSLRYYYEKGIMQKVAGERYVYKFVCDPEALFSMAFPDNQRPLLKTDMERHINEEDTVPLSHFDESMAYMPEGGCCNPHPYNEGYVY
Chain of CRX (O43186 whole entry): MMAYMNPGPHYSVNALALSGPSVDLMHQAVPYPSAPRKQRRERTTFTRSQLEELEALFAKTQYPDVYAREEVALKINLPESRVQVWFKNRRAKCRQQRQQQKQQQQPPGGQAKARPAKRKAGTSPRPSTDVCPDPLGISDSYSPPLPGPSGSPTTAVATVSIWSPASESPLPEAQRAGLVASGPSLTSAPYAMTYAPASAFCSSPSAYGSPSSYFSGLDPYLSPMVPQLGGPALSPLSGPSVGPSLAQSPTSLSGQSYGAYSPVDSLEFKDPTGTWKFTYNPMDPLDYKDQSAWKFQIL
Chain of ELF1 (P32519 whole entry): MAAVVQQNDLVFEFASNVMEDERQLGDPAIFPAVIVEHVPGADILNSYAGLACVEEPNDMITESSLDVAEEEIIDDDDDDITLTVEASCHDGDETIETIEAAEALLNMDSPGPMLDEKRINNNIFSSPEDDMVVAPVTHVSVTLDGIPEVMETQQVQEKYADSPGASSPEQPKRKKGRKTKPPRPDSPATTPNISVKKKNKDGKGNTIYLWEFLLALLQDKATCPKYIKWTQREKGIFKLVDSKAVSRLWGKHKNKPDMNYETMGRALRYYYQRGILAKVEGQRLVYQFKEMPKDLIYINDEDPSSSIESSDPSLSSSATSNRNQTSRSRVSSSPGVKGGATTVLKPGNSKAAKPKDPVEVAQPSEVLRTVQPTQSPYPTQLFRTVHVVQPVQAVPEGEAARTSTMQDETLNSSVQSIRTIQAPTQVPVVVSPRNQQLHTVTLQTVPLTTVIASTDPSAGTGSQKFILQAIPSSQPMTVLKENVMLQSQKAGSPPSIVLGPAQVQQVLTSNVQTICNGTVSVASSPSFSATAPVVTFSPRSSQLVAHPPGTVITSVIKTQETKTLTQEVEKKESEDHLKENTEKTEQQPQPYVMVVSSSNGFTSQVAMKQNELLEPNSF
Chain of ETV5 (P41161 whole entry): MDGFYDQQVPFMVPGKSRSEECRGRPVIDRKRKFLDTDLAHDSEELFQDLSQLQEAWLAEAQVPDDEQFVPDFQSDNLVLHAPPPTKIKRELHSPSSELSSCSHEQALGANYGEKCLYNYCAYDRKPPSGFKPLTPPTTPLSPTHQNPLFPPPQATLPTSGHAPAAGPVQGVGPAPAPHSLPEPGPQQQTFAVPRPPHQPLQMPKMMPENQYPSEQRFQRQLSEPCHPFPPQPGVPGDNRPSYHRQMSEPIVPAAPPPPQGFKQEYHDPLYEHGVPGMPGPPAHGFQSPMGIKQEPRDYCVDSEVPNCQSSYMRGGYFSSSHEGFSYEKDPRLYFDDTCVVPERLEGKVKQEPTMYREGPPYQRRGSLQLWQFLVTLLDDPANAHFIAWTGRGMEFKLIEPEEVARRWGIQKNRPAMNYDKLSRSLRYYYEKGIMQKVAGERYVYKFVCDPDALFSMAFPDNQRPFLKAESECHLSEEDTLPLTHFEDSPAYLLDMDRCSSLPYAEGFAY

For CTTACC, the binding signal with FLI1 is 1.21 fold enrichment (6-mer frequency, TF over GST control); in the experiment with ELK1, 1.22 fold enrichment (6-mer frequency, TF over GST control); with GABPA, 1.26 fold enrichment (6-mer frequency, TF over GST control); with ERG, 1.24 fold enrichment (6-mer frequency, TF over GST control); in the experiment with ELF1, 1.24 fold enrichment (6-mer frequency, TF over GST control); with EHF, 1.17 fold enrichment (6-mer frequency, TF over GST control). Also, the binding signal is 1.34 fold enrichment (6-mer frequency, TF over GST control) with SPI1; 1.32 fold enrichment (6-mer frequency, TF over GST control) with SPIB; 1.26 fold enrichment (6-mer frequency, TF over GST control) with ELK3; 1.25 fold enrichment (6-mer frequency, TF over GST control) with FEV; 1.21 fold enrichment (6-mer frequency, TF over GST control) with ETV5; 1.26 fold enrichment (6-mer frequency, TF over GST control) with HSF1. The binding signal with SPIC was 1.34 fold enrichment (6-mer frequency, TF over GST control); with ELF4, 1.25 fold enrichment (6-mer frequency, TF over GST control); with ELK4, 1.27 fold enrichment (6-mer frequency, TF over GST control); with ETV2 it was 1.27 fold enrichment (6-mer frequency, TF over GST control); in the experiment with ELF3 it was 1.27 fold enrichment (6-mer frequency, TF over GST control); with CRX, 1.58 fold enrichment (6-mer frequency, TF over GST control). For the same sequence, the binding signal with ETV1 was 1.28 fold enrichment (6-mer frequency, TF over GST control).

The record behind these values is PMC7862700, “An all-to-all approach to the identification of sequence-specific readers for epigenetic DNA modifications on cytosine”.
